Source: PubChem BioAssay AID463116 (University of Pittsburgh Molecular Library Screening Center, 2010)
In all, about 1,000 compounds went through this assay and about 710 (71%) were called active. Not shown: some 7% with an inconclusive outcome.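 How the source made its calls: active means inhibition of receptor movement into the nucleus at or above a set limit in both runs, with normal cell brightness and cell count; inconclusive means limit reached in only one run, brightness and count normal; inactive means the rest.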 The set was probably picked from earlier hits. A selection follows.

Assay: dynein cargo transport inhibitors, GR-EGFP translocation, confirmation, imaging, high-content imaging, GR-EGFP cells (AID 463116);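 on inhibition: dexamethasone at 1 µM final in well for 30 min; nuclear minus cytoplasmic GR-EGFP mean intensity difference in channel 2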
Details: 3617.4 GR-EGFP nuclear translocation imaging, dexamethasone-induced, at 20 µM; inhibition: stronger effect = higher value; z-score: measured here: cell count per field

**Q.** With COc1cccc(N2C(=O)NC(=O)/C(=C\c3ccc([N+](=O)[O-])s3)C2=O)c1 as the compound, how does the inhibition read?
**A.** 81.3% (active)

**Q.** And the z-score?
**A.** 0.0253

**Q.** Which inhibition does the source give for O=C1NC(=O)N(c2ccccc2)C(=O)/C1=C/c1ccc([N+](=O)[O-])s1 here?
**A.** 81.8% (active)

**Q.** And the z-score?
**A.** 0.0604
